The whole screen tested about 410,000 compounds, of which about 7,200 (1.8%) were called active. A call without a number means that no potency is given here. Inconclusive results (about 7%) are left out. Only a selection was taken, and actives are over-represented in it overall. Values without a mark were called inactive. Calls follow the shape of the dose curve; as a rule, active = well fitted activation curve with a large enough effect; inconclusive = small, poorly fitted or top-dose-only effect, or another doubt; inactive = no such curve, though single readings can be large or run the other way.
Potency is read from the fitted curve at half-maximal effect.

The assay can be described thus: qHTS of TDP-43 Inhibitors. Also: nearly all actives have a fitted effect of over 50% in size. The following applies: TDP-43 expressing yeast growth rescue, BacTiter-Glo, 24 h; series mostly up to 46.1 µM. In outline:
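In this qHTS, compounds that restore growth of yeast expressing TDP-43 appear as activators. Cells (OD600=0.02, galactose medium, raffinose-pregrown) are incubated with compound 24 hr at 30 deg C and growth is quantified by BacTiter-Glo.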
(In general: qHTS replaces the single test concentration by a dilution series.)
Regarding `Cc1cc(OCc2ccc(C(=O)Nc3ccc(C(=O)O)cc3)o2)ccc1Cl`, the Potency result is “inactive”.

On to `Nc1c(Cl)cc(-c2csc(N3CCCC3c3nc4cc(Cl)c(Cl)cc4n3CCOCCO)n2)cc1Cl` (stereo unspecified), for which the Potency entry was “inactive”.

Consider `COc1ccc2[nH]c3c(C)c4cc[n+](C)cc4c(C)c3c2c1`, for which the Potency entry was “inactive”.

Take `COc1ccc(-c2cc(C(F)(F)F)nc(S(C)(=O)=O)n2)cc1OC`: the Potency is 10 µM (active).

As to `Fc1ccc(-c2nc(Nc3cccc(Cl)c3)nc3c2COc2ccccc2-3)cc1`, the Potency result was “inactive”.

`COc1ccc(NS(=O)(=O)c2cc3c4c(c2)CC(=O)N4CCC3)cc1Cl`: the Potency entry is “inactive”.

Turning to `CC(C)C[C@@H]1Cc2[nH][nH]c(=O)c2[C@H](CCc2ccccc2)O1`, the Potency result is “inactive”.

Take `COc1cc(F)ccc1-c1cc(C(=O)NCC2CCCCC2)[nH]n1`: the Potency is 25.1 µM (active).

In the case of `CCOC(=O)c1ccc(NC(=O)CC2C(=O)N(c3ccccc3)C(=O)N2Cc2cccs2)cc1` (stereo unspecified), the Potency entry is “inactive”.

As for `COc1ccc(NC(=O)c2ccc3nc(CCc4ccccc4)oc3c2)c(OC)c1`, the Potency result is “inactive”.

Turning to `Cc1ccc(Cl)cc1NC(=O)CCC(=O)N1CC(C)Sc2ccccc21` (stereo unspecified), the Potency is 25.1 µM (active).

Regarding `Cc1nnc(SCC(=O)Nc2cccc(N)c2)n1-c1ccccc1`, the Potency entry is “inactive”.

Turning to `O=S1(=O)CC(N2CCC(Cc3ccccc3)CC2)CN1Cc1ccccc1` (stereo unspecified), the Potency entry was “inactive”.

With `COc1ccc(CCNC(=O)c2ccc3c(c2)sc2nc(-c4ccc(C)cc4)cn23)cc1OC`, the Potency entry was “inactive”.

Regarding `COc1ccc(CCNC(=O)C(=O)NCC(c2ccco2)S(=O)(=O)c2cccs2)cc1OC` (stereo unspecified), the Potency entry is “inactive”.

For the compound `CC1CCN(S(=O)(=O)c2ccc3c(ccn3CCC(=O)NCc3ccc(N(C)C)cc3)c2)CC1`, the Potency entry is “inactive”.

Regarding `Cc1ccc2oc(=O)c3cnn(CC(=O)N4CCN(c5cccc(Cl)c5)CC4)c3c2c1`, the Potency result is “inactive”.

As for `Cc1ccccc1NC(=O)Cn1c(=O)n(CCCCC(=O)NCc2ccccc2Cl)c(=O)c2ccccc21`, the Potency result was “inactive”.

Consider `CCc1ccc2oc(-c3ccc(C)c(NC(=O)/C=C/c4ccco4)c3)nc2c1`, for which the Potency result is “inactive”.

As for `O=S(=O)(c1ccc(Br)cc1)c1nnn2c1nc(NC1CCCCCC1)c1sccc12`, the Potency entry was “inactive”.

For `CCCN1C(=O)C(O)(CC(=O)c2ccc(CC)cc2)c2cc(Br)ccc21` (stereo unspecified), the Potency is 25.1 µM (active).

With `O=C1CN(C(=O)Nc2ccccc2C(F)(F)F)C(c2ccccc2)c2c(sc3c2CCCC3)N1` (stereo unspecified), the Potency result was “inactive”.

On to `COc1ccc(CNC(=O)C2=Cc3cccc(OC)c3OC2)cc1OC`, for which the growth rescue (activation) was 0% [at 9.22 µM].

On to `O=C(NCCc1ccccc1)C(=O)NCC(c1ccco1)S(=O)(=O)c1ccccc1` (stereo unspecified), for which the Potency entry was “inactive”.

Consider `COc1ccc2c(C)c(CCC(=O)NCc3ccc(OC)c(OC)c3)c(=O)oc2c1`, for which the Potency result was “inactive”.

Take `CC1CCCCN1Cc1c(O)ccc2c(=O)c(-c3cccc(Cl)c3)c(C(F)(F)F)oc12` (stereo unspecified): the Potency result is “inactive”.

For the compound `COc1ccc(C2CC(=O)n3c(nc4ccccc43)S2)cc1OC` (stereo unspecified), the Potency result was “inactive”.

`CCc1cc2c(cc3c(=O)n(CC(=O)NCc4cccc(Cl)c4)nc(CC)n32)s1`: the Potency result was “inactive”.

Consider `Cc1ccc(Nc2c(-c3ccc(C)s3)nc3ccccn23)cc1`, for which the Potency result is “inactive”.

For `COc1cc(C(c2c(NC(=O)c3ccco3)sc(C)c2C)N2CCOCC2)cc(OC)c1OC` (stereo unspecified), the Potency result is “inactive”.

Take `COc1ccc(-c2ccc(CCC(=O)O)n2-c2ccc(O)cc2)cc1`: the growth rescue (activation) is -16.9% [at 9.22 µM].

For `Cn1nc(-c2ccccc2)c(-c2ccccc2)c(C(=O)Nc2ccc(S(N)(=O)=O)cc2)c1=O`, the Potency result is “inactive”.

Take `CC(Cc1cccs1)N(Cc1ccc(Cl)cc1)C(=O)c1ccncc1` (stereo unspecified): the Potency is 35.5 µM (active).

In the case of `CC(NC(=S)Nc1ccccc1)C1COc2ccccc2O1` (stereo unspecified), the Potency is 12.6 µM (active).

Turning to `COc1ccc(-c2nc3ccccc3o2)cc1NC(=O)c1cc([N+](=O)[O-])ccc1N1CCOCC1`, the Potency result is “inactive”.

On to `COC(=O)C1=CN(c2c(C)cc(C)cc2C)C(N)=C(C#N)C1c1cccc(F)c1` (stereo unspecified), for which the Potency was 22.4 µM (active).

For `COc1ccc(OCCCn2c(C)nc3cc(C)c(C)cc32)cc1`, the Potency result is “inactive”.

With `COc1ccc(Cn2c(=O)sc3ccccc32)cc1OC`, the Potency is 11.2 µM (active).

As to `COc1ccc(CNC(=O)COCc2cc(-c3cccs3)on2)cc1OC`, the Potency entry is “inactive”.

Take `Cc1ccc(OCCSc2nc(-c3cccs3)nc3cc(=O)[nH]n23)cc1Cl`: the Potency result is “inactive”.

In the case of `Cn1nnnc1SCCCNCc1ccc(Cl)cc1`, the growth rescue (activation) is 7.89% [at 9.22 µM].

On to `CCc1cccc(NC(=O)Cn2nc(CC)n3c(cc4cc(C)ccc43)c2=O)c1`, for which the Potency result is “inactive”.

As to `O=C(CSC1=NCCS1)Nc1nc(-c2ccccc2)cs1`, the Potency is 22.4 µM (active).

On to `COc1cc(CNCCSc2nnnn2C)ccc1OCc1c(F)cccc1Cl`, for which the Potency entry was “inactive”.

For `COCCCNC(=S)N1CCN(c2nc(-c3cccc(OC)c3)cs2)CC1`, the Potency is 14.1 µM (active).

With `COC(=O)c1ccc2nc(-c3ccc(F)cc3)c(Cc3ccc(C)cc3)n2c1`, the Potency entry is “inactive”.

For the compound `CCC(=O)N1CCc2cc(S(=O)(=O)NC(Cc3ccccc3)C(=O)NCc3ccc(C)cc3)ccc21` (stereo unspecified), the Potency result was “inactive”.

With `COc1ccc(C2CC(=O)NC(=O)C2)cc1`, the Potency result is “inactive”.

For the compound `O=C1CC(c2cccc(Cl)c2)CC(O)=C1C=Nc1ccccc1` (stereo unspecified), the Potency result was “inactive”.

As to `Cc1oc(C(N)=O)cc1COc1ccc(C(N)=O)cc1`, the Potency entry is “inactive”.

`CC(C)(C)c1ccc(S(=O)(=O)N2CCN(C(=O)c3cc(-c4ccc(Br)cc4)n[nH]3)CC2)cc1`: the Potency entry was “inactive”.

In the case of `Cc1cccc(Nc2cc(C)nc(-n3nc(C)cc3C)n2)c1`, the Potency entry was “inactive”.

As to `COc1cccc(N2CCN(S(=O)(=O)c3ccc4c(c3)CCCN4C(C)=O)CC2)c1`, the Potency result is “inactive”.

Consider `O=C(c1ccccc1F)N1CCC(c2nc3c(nnn3Cc3cccc(F)c3)c(=O)[nH]2)CC1`, for which the Potency entry is “inactive”.

As for `Cc1ccc(CNC(=O)CCc2c(C)nc3c(c(C)nn3-c3ccccc3)c2C)cc1`, the Potency result is “inactive”.

As for `CCc1ccc(Nc2n[n+](-c3ccccc3)c(-c3cccc(Cl)c3Cl)s2)cc1`, the Potency is 35.5 µM (active).

Consider `COc1cccc(-c2nnc(NC(=O)c3ccc(S(=O)(=O)N(CC(C)C)CC(C)C)cc3)o2)c1`, for which the Potency result was “inactive”.

Turning to `COc1cccc(CNCc2c(C(=O)O)n(Cc3ccc(C)cc3)c3cc(C)ccc23)c1OC`, the Potency result is “inactive”.

As to `COCCCNc1ccn2nc(-c3ccc(CC(C)C)cc3)cc2n1`, the Potency is 17.8 µM (active).

In the case of `O=C(c1ccc(Cl)nc1)N1CCN(S(=O)(=O)c2ccc3c(c2)OCCO3)CC1`, the Potency entry is “inactive”.

Consider `CC(=O)Nc1cccc(NC(=O)CSc2cn(CC(=O)N3CCCC3)c3ccccc23)c1`, for which the Potency entry was “inactive”.

`CCCSc1ncc(Cl)c(C(=O)Nc2sc3c(c2C(=O)NCCOC)CCCC3)n1`: the Potency entry was “inactive”.

Consider `CC(NC(=O)COc1ccccc1)C(=O)NC1=NCCS1` (stereo unspecified), for which the Potency entry was “inactive”.

On to `CCN1CCN(Cc2c(O)ccc3oc(C)c(C(=O)Nc4ccc(C)cc4C)c23)CC1`, for which the Potency result is “inactive”.

`COC(=O)c1sc(=S)n(-c2ccc(Cl)cc2)c1C`: the Potency is 12.6 µM (active).

With `CCc1noc(C)c1C(=O)N1CCN(S(=O)(=O)c2cccc(C(F)(F)F)c2)CC1`, the Potency entry is “inactive”.

`Cc1cccc2cc3c(N)c(C(=O)N4CCCc5ccccc54)sc3nc12`: the Potency was 15.8 µM (active).

As for `Cc1c(Cl)cccc1-c1ccc(CNCCCSc2nnnn2C)o1`, the growth rescue (activation) was 0% [at 9.22 µM].

Take `COc1cc(OC)cc(-c2nc3nc(C)c(CCC(=O)Nc4ccc(C)cc4)c(C)n3n2)c1`: the Potency result was “inactive”.

Take `Cc1cc(-c2ccc(C)c(S(=O)(=O)N3c4ccccc4CC3C)c2)on1` (stereo unspecified): the Potency result is “inactive”.

Turning to `COc1ccccc1C(=O)Nc1cccc(C(=O)N2CCOCC2)c1`, the Potency entry is “inactive”.

As for `CCOc1ccc(-c2nonc2NC(=O)c2oc3ccc(CC)cc3c2C)cc1`, the Potency result is “inactive”.

Turning to `CCn1nnnc1SCC(=O)c1ccc(C)cc1C`, the Potency result was “inactive”.

`COc1ccc(Nc2ncc3c(n2)CCN(C(=O)OC(C)(C)C)C3)cc1`: the Potency was 14.1 µM (active).

Take `O=S(=O)(c1ccc(Br)c2ccccc12)N1CCOCC1`: the Potency was 14.1 µM (active).

As to `Cc1nc2nc(NCc3cccc(Br)c3)[nH]n2c(=O)c1Cc1ccccc1`, the Potency entry is “inactive”.

Regarding `CC(=O)c1c(C)n(S(=O)(=O)c2ccc(Cl)cc2)c2ccc(NS(=O)(=O)c3ccc(Cl)cc3)cc12`, the Potency result was “inactive”.

On to `CCc1noc(C)c1C(=O)N1CCCSC1=Nc1ccccc1OC`, for which the Potency entry is “inactive”.

Consider `CC(=O)Nc1cccc(-c2ccnc3c2CC(C)(C(=O)NCc2ccccc2)O3)c1` (stereo unspecified), for which the Potency result was “inactive”.

`CCOC(=O)CSc1ncc(-c2cccc(Cl)c2)cn1`: the Potency entry is “inactive”.

Consider `COc1cc(OC)c(OC)cc1CN1CCN(C(=O)c2cccc3ccccc23)CC1`, for which the Potency result was “inactive”.

`Cc1ccccc1OCC(=O)Nc1ccc(N2CCN(C(=O)C(C)C)CC2)c(Cl)c1`: the Potency was 25.1 µM (active).

In the case of `CCS(=O)(=O)N1CCN(C(=O)c2cccs2)CC1`, the Potency result is “inactive”.

Turning to `CCN(C(=O)CSc1nnc(C)n2c1cc1occc12)c1ccccc1`, the Potency entry is “inactive”.

`Cc1ccc(Cn2c(=O)n(-c3ccc(C)cc3)c(=O)c3c2c2cc(C)ccc2n3C)cc1`: the Potency entry is “inactive”.

`COc1ccc(C)cc1Nc1n[n+](-c2ccccc2)c(-c2cccc(Cl)c2Cl)s1`: the Potency is 35.5 µM (active).

Consider `Cc1ccccc1C(CC(=O)c1cccs1)C(C#N)C#N` (stereo unspecified), for which the Potency is 17.8 µM (active).

Regarding `CCc1cc2c(cc3c(=O)n(CC(=O)N4CCN(c5cc(Cl)ccc5C)CC4)ncn32)s1`, the Potency entry was “inactive”.

For the compound `COc1cccc(Cn2c(SCc3ccc(C(=O)N4CCC(C)CC4)cc3)nc3ccncc32)c1`, the Potency result is “inactive”.

As for `CC(C)C1Cc2[nH][nH]c(=O)c2C(c2ccc(Cl)cc2)O1` (stereo unspecified), the Potency is 20 µM (active).

In the case of `Clc1cccc(-n2ncc3c(NCCc4ccccc4)ncnc32)c1`, the Potency result is “inactive”.

Take `Cc1ccsc1CN(C(=O)c1oc2ccc(Br)cc2c1C)C1CCS(=O)(=O)C1` (stereo unspecified): the Potency result was “inactive”.

With `Cc1ccc2nc(SCC(=O)Nc3cccc4ccccc34)nc(=O)n2c1`, the Potency result is “inactive”.

With `COC(=O)c1cnc(N2CCN(c3ccccc3OC)CC2)c2ccccc12`, the Potency entry is “inactive”.

Take `O=C(CSc1nnnn1-c1ccc(O)cc1)c1ccc(F)cc1`: the Potency entry was “inactive”.

For `O=C(NC1CC(=O)N(c2ccc(F)cc2)C1)c1cccs1` (stereo unspecified), the Potency entry is “inactive”.

Take `CC(C)(CNC(=O)Cc1ccc(Cl)cc1Cl)N1CCOCC1`: the Potency result is “inactive”.

Turning to `CCc1ccccc1N(C)C(=O)C1CCCN(c2ncnc3onc(-c4ccc(F)cc4)c23)C1` (stereo unspecified), the Potency entry is “inactive”.

As for `O=C(COc1ccc(Cl)cc1)Nc1ccc(-c2nc3cc(Cl)ccc3o2)c(O)c1`, the Potency result is “inactive”.

`COc1ccc(CCn2cc3c(c2-c2ccc(Br)cc2)c(=O)n(C)c(=O)n3C)cc1OC`: the Potency result was “inactive”.

As for `O=C(Nc1cc(C(F)(F)F)ccc1Cl)c1nc2ccccc2nc1N1CCCCC1`, the Potency entry is “inactive”.

The values are drawn from PubChem BioAssay AID652104 (National Center for Advancing Translational Sciences (NCATS), 2013).
